RORg inh – blocks mouse ROR gamma transcriptional activity. P51450. Drosophila S2 Gal4-RORgamma UAS-luciferase reporter, 20 h. Potency, µM (highest dose often 53.6 µM), inactives show at the top dose activity change, negative = inhibition, hits mostly inhibitors. actives 5.4% (n = 310,000). AID 2551; note: % is set by controls: 0 for no effect and ±100 for the full control effect; nearly all actives have a fitted effect of over 60% in size
Target sequence (P51450 whole entry, looked up, the tested form may be a part): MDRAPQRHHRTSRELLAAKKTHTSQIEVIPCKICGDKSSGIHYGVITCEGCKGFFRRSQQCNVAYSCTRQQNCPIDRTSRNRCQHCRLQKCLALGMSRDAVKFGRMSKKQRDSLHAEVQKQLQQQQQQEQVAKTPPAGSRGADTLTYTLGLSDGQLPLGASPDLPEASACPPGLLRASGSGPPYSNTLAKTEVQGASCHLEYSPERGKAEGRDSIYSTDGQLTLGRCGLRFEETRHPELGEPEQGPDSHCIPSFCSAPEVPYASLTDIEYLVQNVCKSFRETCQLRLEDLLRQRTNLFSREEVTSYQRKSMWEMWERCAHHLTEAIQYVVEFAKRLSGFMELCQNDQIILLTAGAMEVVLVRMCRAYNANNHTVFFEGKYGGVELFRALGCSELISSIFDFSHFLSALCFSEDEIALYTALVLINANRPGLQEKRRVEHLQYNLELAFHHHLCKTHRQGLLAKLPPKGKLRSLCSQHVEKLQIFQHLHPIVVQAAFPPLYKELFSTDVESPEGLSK
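Using a luciferase readout, inhibitors were identified by reduced reporter activity in Drosophila cells coexpressing a copper-inducible Gal4–ROR gamma fusion and UAS-driven Photinus luciferase, incubated 20 hr after 700 uM copper sulfate.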
GLP1R inv ag – acts as inverse agonist at human GLP-1 receptor; P43220; HEK293 GLP-1R CRE-luciferase, luminescence, 24 h; GLP-1R form is constitutively active; Potency, µM (titrated, usually from 38.3 µM), for inactives: at the highest dose activity change, negative = inhibition, hits mostly inhibitors; actives 1.6% (n = 410,000); AID 624417; note: % is set by controls: 0 for no effect and ±100 for the full control effect; nearly all actives have a fitted effect of over 55% in size
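HEK293 cells stably co-expressing constitutively active GLP-1R and a cAMP-responsive luciferase reporter were seeded in DMEM with 10% Nu serum, given compounds after 12 h, and incubated 24 h at 37 deg C. Luminescence was then read.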
GLP1R ag – activates the human GLP-1 receptor; Potency, µM (doses to about 45.6 µM), for the others: top-dose activation, hits mostly activators; HEK293 GLP-1R CRE-luciferase, luminescence, 4-6 h; cells express a hypersensitive GLP-1R form; AID 624172; actives 0.007% (n = 380,000); note: % of control where 0% means no effect
GLP1R cytotox – cytotoxicity counter-screen for GLP-1 receptor inverse agonists. HEK293 cAMP-luciferase reporter cells, luminescence, 24 h. Potency, µM (titrated, usually from 38.3 µM), for inactives: at the top dose activity change, negative = inhibition, usual class: inhibitors. actives 0.13% (n = 410,000). AID 624418;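 note: loss of luciferase light is scored as toxicity; % is set by controls: 0 for no effect and ±100 for the full control effect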
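Step one: seed cells (200 cells/uL, DMEM with 10% Nu serum, 1% pen-strep). Step two: 12-hour incubation at 37 deg C. Step three: pin 23 nL compound, incubate 24 hr. Step four: add luciferase reagent, read luminescence 12 min later.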
VP16 counter – inhibits Gal4-VP16 luciferase reporter, ROR gamma counter-screen. Potency, µM (highest dose often 53.6 µM), for inactives: at the top dose activity, negative = inhibition, hits mostly inhibitors. AID 2546. Drosophila S2 Gal4-VP16 UAS-luciferase, luminescence, 20 h. actives 3.5% (n = 310,000);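 note: Gal4-VP16 expression switched on by copper sulfate through the metallothionein promoter; % is set by controls: 0 for no effect and ±100 for the full control effect; nearly all actives have a fitted effect of over 50% in size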
Numbers without * were called inactive; ? = inconclusive; nt = not tested or not shown; [ ] = another dose, or the depositor's remark. Sampled rows, rich in hits. Any-hit rate of the full collection: about 5.9%. Calls come from the whole dose curve; as a rule, active = well fitted curve in the direction sought with a large enough effect; inconclusive = small, poorly fitted or top-dose-only effect, or another doubt; inactive = no such curve, though single readings can be large; an effect the other way counts as inactive or inconclusive. Potency is the fitted concentration of half-maximal effect.

SMILES | RORg inh | GLP1R inv ag | GLP1R ag | GLP1R cytotox | VP16 counter
COc1cc2c(cc1NC(=O)COC(=O)C(CCSC)NC(=O)c1ccccc1Cl)oc1ccccc12 (stereo unspecified) | 10µM* | -7% | -10% | -4%[1.53 µM] | ?
COc1ccc(C(=O)/C=C/Nc2cc(C)ccn2)cc1 | 0.2µM* | ? | -1% | -5% | ?
C[Si](C)(C)Cl | -17% | nt | nt | nt | -6%
CC(=O)Nc1ccn(C2COC(COC(=O)c3ccccc3)O2)c(=O)n1 (stereo unspecified) | nt | nt | 8% | nt | nt
S=C(NCc1ccco1)Nc1cccc(Cl)c1 | 1.8µM* | 8.9µM* | 0% | -12% | 7.1µM*
Cc1ccc(-c2nnn(CC(=O)N(Cc3ccccc3)C(C(=O)NC(C)(C)C)c3ccncc3)n2)o1 (stereo unspecified) | 11% | 3% | -1% | -8% | 14%
Cc1cc2c(nc1C)CCCN2C[C@H](C)O/N=C\[C@@H](C)[C@H](OCc1ccccc1)C(C)C | -5%[10 µM] | nt | nt | nt | 2%[10 µM]
N=C(C[C@@H](O)COc1ccccc1-c1ccccc1)N1CCCCC1 | -7% | nt | nt | nt | 4%
Cc1ccccc1NC(=O)COC(=O)c1ccc(S(C)(=O)=O)c([N+](=O)[O-])c1 | 14µM* | ? | -5% | ? | ?
Cc1ccc(NC(=O)C2(NC(=O)c3cccc(N4C(=O)CSC4c4ccccc4)c3)CCCCC2)cc1 (stereo unspecified) | 35% | 6.3µM* | -10% | 3% | -6%
